{"source": "PubChem BioAssay (NCATS)", "note": "Results filed as inconclusive are left out. A number with no mark means an inactive call. Calls come from the whole dose curve; as a rule, active = well fitted cell-killing curve with a large enough effect; inconclusive = small, poorly fitted or top-dose-only effect, or effect the other way; inactive = flat fitted curve, though single readings scatter. % is set by controls: 0 for no effect and ±100 for the full control effect.", "data": [{"test_system": "Tov112D", "assay": "Primary qHTS to identify gynecologic anti-cancer compounds using libraries of approved drugs and bioactive compounds (AID 1345084); note: nearly all actives have a fitted effect of over 55% in size", "settings": "Gynecologic cancer cell panel viability, ATPlite luminescence, 48 h; series mostly up to 57.5 µM; activity change, negative = cytotoxicity: at the top concentration", "method_in_brief": "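Cells, 1,000 per well, plated 16 h, then exposed 48 h at 37 C to compounds. Viability by ATPlite luminescence after 15 min at room temperature.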", "values": [{"smiles": "COCCc1ccccn1", "activity change, negative = cytotoxicity": "-0.969%"}, {"smiles": "OC1(c2ccccc2)CCNCC1", "activity change, negative = cytotoxicity": "-0.905%"}, {"smiles": "O=C1NC(c2ccccc2)(c2ccccc2)C(=O)N1COP(=O)(O)O", "activity change, negative = cytotoxicity": "7.98%"}, {"smiles": "COC(=O)c1cc(Cl)ccc1OC", "activity change, negative = cytotoxicity": "8.37%"}, {"smiles": "COC(=O)CCCCC(CCSS/C(CCO)=C(\\C)N(C=O)Cc1cnc(C)nc1N)SC(C)=O", "note": "(stereo unspecified)", "activity change, negative = cytotoxicity": "3.06%"}, {"smiles": "COc1ccc2nc(SCc3ncc(C)c(OC)c3C)[nH]c2c1", "activity change, negative = cytotoxicity": "-5.54%"}, {"smiles": "Cc1ccc(C(C)OC(=O)C2(C)CCC(C(=O)O)C2(C)C)cc1", "note": "(stereo unspecified)", "activity change, negative = cytotoxicity": "11.9%"}, {"smiles": "CN(C)CCN1CCN(c2cccc(Cl)c2)C1=O", "activity change, negative = cytotoxicity": "8.24%"}, {"smiles": "CCOC(=O)C(=O)CCCCCCl", "activity change, negative = cytotoxicity": "2.68%"}, {"smiles": "CCOC(=O)Oc1ccc(CCNC(=O)[C@H](CCSC)NC(C)=O)cc1OC(=O)OCC", "activity change, negative = cytotoxicity": "-2.18%"}, {"smiles": "COC(=O)c1cc(Cl)c(NC(C)=O)cc1OC", "activity change, negative = cytotoxicity": "-12%"}, {"smiles": "CCN1CCN(c2cc(-c3ccc(F)cc3)c3c(n2)CCCCCC3)CC1", "activity change, negative = cytotoxicity": "-3.99% [at 25.3 µM]"}, {"smiles": "CCCc1ncc(C(=O)O)s1", "activity change, negative = cytotoxicity": "7.94%"}, {"smiles": "Cc1coc2ccccc2c1=O", "activity change, negative = cytotoxicity": "7.36%"}, {"smiles": "O=C1CC2(CCCC2)CC(=O)N1", "activity change, negative = cytotoxicity": "7.52%"}, {"smiles": "COC(=O)/C=C\\C(=O)OC", "activity change, negative = cytotoxicity": "-0.409%"}, {"smiles": "C#CC(C)(CC)OC(=O)c1ccccc1C(=O)O", "note": "(stereo unspecified)", "activity change, negative = cytotoxicity": "7.81%"}, {"smiles": "O=C(O)Cn1c(=O)n(Cc2ccc(Br)cc2F)c(=O)c2ccc(Cl)cc21", "activity change, negative = cytotoxicity": "9.14%"}, {"smiles": "CN1CCN(N)CC1", "activity change, negative = cytotoxicity": "-7.06%"}, {"smiles": "CC(CC(C#N)(c1ccccc1)C(C)C)N(C)C", "note": "(stereo unspecified)", "activity change, negative = cytotoxicity": "4.7%"}, {"smiles": "CCOC(=O)CN1CCCC1=O", "activity change, negative = cytotoxicity": "9.14%"}, {"smiles": "CC(C)(C)NCC(O)COc1ccccc1OCC1CCCO1", "note": "(stereo unspecified)", "activity change, negative = cytotoxicity": "7.58%"}, {"smiles": "CCN(CC)CC(=O)Oc1ccc(NC(C)=O)cc1", "activity change, negative = cytotoxicity": "2.36%"}, {"smiles": "COC(=O)/C=C(/C)N", "activity change, negative = cytotoxicity": "4.59%"}, {"smiles": "C#Cc1ccc(-c2ccccc2F)cc1", "activity change, negative = cytotoxicity": "5.05%"}, {"smiles": "NS(=O)(=O)c1cc(C(=O)NN2C[C@H]3[C@H]4CCC(C4)[C@H]3C2)ccc1Cl", "activity change, negative = cytotoxicity": "16.8%"}, {"smiles": "Cc1[nH]cnc1-c1ccc(Cl)cc1", "activity change, negative = cytotoxicity": "-2.17%"}, {"smiles": "c1ccc2c(c1)CCc1ccccc1N2", "activity change, negative = cytotoxicity": "1.64%"}, {"smiles": "COC(=O)c1cc(S(N)(=O)=O)ccc1OC", "activity change, negative = cytotoxicity": "4.75%"}, {"smiles": "CCOc1ccccc1OCC1CNCCO1", "note": "(stereo unspecified)", "activity change, negative = cytotoxicity": "9.1%"}, {"smiles": "O=C(C1CCCCC1)N1CC(=O)N2CCCc3ccccc3C2C1", "note": "(stereo unspecified)", "activity change, negative = cytotoxicity": "9.6%"}, {"smiles": "CCn1ccc(NS(=O)(=O)c2ccc(N)cc2)nc1=O", "activity change, negative = cytotoxicity": "10.1%"}, {"smiles": "CSCC[C@H](NC(=O)[C@H](Cc1c[nH]c2ccccc12)NC(=O)CCNC(=O)OC(C)(C)C)C(=O)N[C@@H](CC(=O)O)C(=O)N[C@@H](Cc1ccccc1)C(N)=O", "activity change, negative = cytotoxicity": "6.61%"}, {"smiles": "O=C(O)C(=O)Nc1cccc(-c2nn[nH]n2)c1", "activity change, negative = cytotoxicity": "15.2%"}, {"smiles": "COc1ccc(CCC(C)=O)cc1", "activity change, negative = cytotoxicity": "2.16%"}, {"smiles": "COc1cc(S(N)(=O)=O)cc(C(=O)O)c1OC", "activity change, negative = cytotoxicity": "3.06%"}]}]}
